The values below come from PubChem BioAssay (EPA / NIEHS).

By AC50 is commonly meant the concentration giving half of the maximal activity seen.

The source made the active and inactive calls. The calls were made as follows: active = hit-call score of the fitted dose curve at least 0.9, where 1 is the maximum; inactive = score below 0.9.

For test [1], the target named is Transcription factor E2F1 (Homo sapiens) (UniProt Q01094). The test can be described thus: ATG_E2F_CIS: Attagene CIS-FACTORIAL HepG2 Assay for human E2F Transcription Factor 1 (AID 2282935). The note with it: HepG2 Attagene cis-reporter, E2F reporter RNA transcripts; actives raise or lower the signal. The method, boiled down: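 Cis-element reporter mRNA induction in transiently transfected HepG2, 24 h exposure. Activity fitted in both directions relative to DMSO negative control.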

Test [2] can be described thus: ATG_M_61_CIS: Attagene CIS-FACTORIAL HepG2 Assay for M61 Transcription Factor (Internal Marker) (AID 2282937). The note with it: HepG2 Attagene CIS-FACTORIAL M61 internal marker reporter; actives raise or lower the signal. The procedure, abridged: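 Using transiently transfected HepG2 liver cells, reporter transcript levels were assessed 24 h post-dosing by RT-PCR and capillary electrophoresis. Changes in either direction were fitted relative to DMSO controls.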

Test [3] is described as follows: ATG_EGR_CIS: Attagene CIS-FACTORIAL HepG2 Assay for human Early Growth Response 1 (EGR1) (AID 2282938). The following applies: HepG2 Attagene CIS-FACTORIAL EGR reporter mRNA; actives raise or lower the signal. The procedure, abridged:
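Fluorescent capillary-electrophoresis signal of reporter cDNA fragments serves as read-out. HepG2 cells bear transiently transfected cis-promoter reporter units and are exposed 24 h; gain- or loss-of-signal is fitted against DMSO.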

The nature of test [4]: ATG_M_19_CIS: Attagene CIS-FACTORIAL HepG2 Assay for M19 Transcription Factor (Internal Marker) (AID 2282939). The following applies: HepG2 Attagene CIS-FACTORIAL M19 internal marker reporter; actives raise or lower the signal. The procedure, abridged:
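Readout: fluorescent reporter-transcript fragments by capillary electrophoresis after RT-PCR. Human HepG2 liver cells carried transfected MRTU constructs reporting endogenous transcription-factor activity; exposure 24 h. Gain or loss of signal fitted relative to DMSO.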

Test [5] in a line: ATG_ERE_CIS: Attagene CIS-FACTORIAL HepG2 Assay for Estrogen Response Element (ERE) (AID 2282940). The note with it: HepG2 ERE cis-reporter, Attagene RNA transcript; actives raise or lower the signal. The method, boiled down:
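Readout: reporter mRNA induction by RT-PCR, FAM-labelled primer extension, HpaI digestion and capillary electrophoresis, 24 h after dosing transfected HepG2 cells. Endogenous transcription factors act on cis-element-regulated reporters. Gain or loss fitted against DMSO.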

A short description of test [6]: ATG_Ets_CIS: Attagene CIS-FACTORIAL HepG2 Assay for human Erythroblast Transformation Specific (ETS) (AID 2282941). The note with it: HepG2 ETS cis-reporter transcription, actives raise or lower the signal. The procedure, abridged: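 After transient cis-reporter transfection, HepG2 cells receive test chemical for 24 h. Reporter mRNA levels, measured by RT-PCR and capillary electrophoresis fluorescence, are analysed bidirectionally relative to the DMSO baseline.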

For test [7], the target named is Hepatocyte nuclear factor 3-beta (Homo sapiens) (UniProt Q9Y261). The test can be described thus: ATG_FoxA2_CIS: Attagene CIS-FACTORIAL HepG2 Assay for human Forkhead box A2 (FOXA2) (AID 2282942). The note with it: HepG2 cis-reporter transcription factor activity, 24 h; actives raise or lower the signal. The procedure, abridged:
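Fluorescence signal of reporter cDNA fragments, separated by capillary electrophoresis, reflects endogenous transcription factor activity in transfected HepG2 after 24 h. Both increases and decreases fitted against DMSO.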

A short description of test [8]: ATG_FoxO_CIS: Attagene CIS-FACTORIAL HepG2 Assay for human Forkhead box O (FoxO) (AID 2282943). The note with it: HepG2 Attagene cis-reporter, FoxO element, mRNA; actives raise or lower the signal. The method, boiled down: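 Human hepatoma HepG2 cells carry transiently introduced reporter transcription units controlled by cis promoter elements. Chemical treatment lasted 24 h, and mRNA signal was compared with DMSO.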

Test [9] can be described thus: ATG_GATA_CIS: Attagene CIS-FACTORIAL HepG2 Assay for human GATA Binding Protein (AID 2282944). The following applies: HepG2 GATA cis-element reporter, Attagene multiplex mRNA; actives raise or lower the signal. The method, boiled down:
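Read-out: fluorescent reporter mRNA fragments resolved by capillary electrophoresis after RT-PCR. Human liver HepG2 cells carried transiently transfected cis-regulated reporter constructs; chemicals incubated 24 h; gain or loss of signal fitted relative to DMSO.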

A short description of test [10]: ATG_GLI_CIS: Attagene CIS-FACTORIAL HepG2 Assay for human Zinc Finger Protein GLI1 (AID 2282945). The following applies: HepG2, Attagene cis-factorial reporter mRNA, GLI element; actives raise or lower the signal. The method, boiled down: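 Bidirectional curve fits relative to DMSO, using reporter mRNA levels from RT-PCR plus capillary electrophoresis. Cells were HepG2 transiently carrying cis-regulated reporter constructs, harvested 24 h after dosing.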

For test [11], the target named is Bile acid receptor (Homo sapiens) (UniProt Q96RI1). The test can be described thus: ATG_IR1_CIS: Attagene CIS-FACTORIAL HepG2 Assay for human Nuclear Receptor Subfamily 1 Group H Member 4 (NR1H4), IR1 submotif (AID 2282946). The note with it: IR1 reporter transcription, actives raise or lower the signal. The procedure, abridged: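 Cells (human HepG2) carry transiently transfected cis-promoter reporter transcription units. Compounds are incubated 24 h, total RNA is reverse-transcribed and amplified, and labelled fragments are resolved by capillary electrophoresis. Curves use DMSO as baseline.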

A short description of test [12]: ATG_M_32_CIS: Attagene CIS-FACTORIAL HepG2 Assay for M32 Transcription Factor (Internal Marker) (AID 2282949).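 Also: background control marker of the multiplexed CIS panel rather than a real target.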 The note with it: HepG2 Attagene cis-factorial M32 reporter, mRNA; actives raise or lower the signal. The procedure, abridged: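 HepG2 cells transiently transfected with multiplexed cis-regulated reporter units, dosed 24 h. Reporter mRNA quantified by RT-PCR, 6-FAM labelling, HpaI digestion and capillary electrophoresis; bidirectional fit vs DMSO.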

Test [13] is described as follows: ATG_M_06_CIS: Attagene CIS-FACTORIAL HepG2 Assay for M06 Transcription Factor (Internal Marker) (AID 2282950). The following applies: HepG2 Attagene CIS-FACTORIAL M06 internal marker reporter; actives raise or lower the signal. The method, boiled down:
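Terse: HepG2, transient MRTU transfection (FuGene 6), 24 h dosing; total RNA, oligo(dT) RT, PCR, FAM label, HpaI cut, capillary electrophoresis; bidirectional fit vs DMSO baseline; background-control endpoint.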

For test [14], the target named is Hypoxia-inducible factor 1-alpha (Homo sapiens) (UniProt Q16665). Description: ATG_HIF1a_CIS: Attagene CIS-FACTORIAL HepG2 Assay for human Hypoxia Inducible Factor 1 (HIF1A) (AID 2282951). The following applies: HepG2 Attagene cis-factorial HIF1a reporter transcription; actives raise or lower the signal. The procedure, abridged: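 Endogenous-TF cis reporter readout, human HepG2 cells, 24 h incubation; mRNA detected via RT-PCR and capillary electrophoresis fluorescence; DMSO-normalised bidirectional fitting.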

Test [15] addresses Hepatocyte nuclear factor 6 (Homo sapiens) (UniProt Q9UBC0). The test can be described thus: ATG_HNF6_CIS: Attagene CIS-FACTORIAL HepG2 Assay for human Hepatocyte Nuclear Factor 6 (HNF6) (AID 2282952). The note with it: HepG2 Attagene cis-factorial HNF6 reporter transcription; actives raise or lower the signal. The method, boiled down:
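HepG2 cells transiently transfected with cis-element-driven multiple reporter transcription units, dosed 24 h; reporter mRNA quantified by RT-PCR, FAM primer extension, HpaI digestion and capillary electrophoresis; bidirectional fit versus DMSO baseline.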

Test [16] concerns the target Heat shock factor protein 1 (Homo sapiens) (UniProt Q00613). The test can be described thus: ATG_HSE_CIS: Attagene CIS-FACTORIAL HepG2 Assay for human Heat Shock Transcription Factor 1 (HSE) (AID 2282953). The note with it: HepG2 HSE cis-reporter, Attagene RNA transcription; actives raise or lower the signal. The procedure, abridged:
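Read-out: fluorescence of reporter-specific RT-PCR fragments separated by capillary electrophoresis. HepG2 carrying transfected cis-element reporter units; 24 h dosing; activity fitted in both directions relative to DMSO baseline.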

Test [17] can be described thus: ATG_MRE_CIS: Attagene CIS-FACTORIAL HepG2 Assay for human Metal Responsive Element (MRE) (AID 2282954). The following applies: HepG2 MRE cis-reporter transcription, Attagene multiplex; actives raise or lower the signal. The method, boiled down: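 Transient MRTU transfection of HepG2 (FuGene 6); 24 h dosing; total RNA → oligo(dT) RT, PCR, 6-FAM primer extension, HpaI cut, CE. Bidirectional fit vs DMSO.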

A short description of test [18]: ATG_GRE_CIS: Attagene CIS-FACTORIAL HepG2 Assay for human Glucocorticoid Response Elements (GRE) (AID 2282947). The note with it: HepG2 GRE cis-reporter, Attagene multiplex mRNA; actives raise or lower the signal. The method, boiled down:
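Transient MRTU transfection of human HepG2 liver cells; cis-regulated reporters report endogenous factors. 24 h dosing → RNA isolation → RT-PCR → 6-FAM primer extension → HpaI cut → CE fragment analysis. Bidirectional fit, DMSO negative control.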

A short description of test [19]: ATG_ISRE_CIS: Attagene CIS-FACTORIAL HepG2 Assay for human Interferon Regulatory Factor 1 (IRF1) binding to an Interferon-Stimulated Response Element (ISRE) (AID 2282948). The following applies: HepG2 ISRE cis-reporter (Attagene), mRNA transcription readout; actives raise or lower the signal. The procedure, abridged: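 Quantitation relies on labelled RT-PCR fragments separated by capillary electrophoresis. Human HepG2 cells bearing cis-promoter reporter constructs were treated 24 h; DMSO served as baseline for bidirectional fitting.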

Test [20] is described as follows: ATG_E_Box_CIS: Attagene CIS-FACTORIAL HepG2 Assay for human Enhancer Box (E-box) (AID 2282936). The following applies: HepG2 E-box cis-reporter transcription, actives raise or lower the signal. The method, boiled down:
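Cells: HepG2 (human liver), transient MRTU transfection. Exposure 24 h. RNA → oligo(dT) RT → PCR → 6-FAM label → HpaI → CE. Activity fitted both directions relative to DMSO.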

Chain of Hepatocyte nuclear factor 3-beta (Homo sapiens) (Q9Y261 whole entry, looked up, the tested form may be a part): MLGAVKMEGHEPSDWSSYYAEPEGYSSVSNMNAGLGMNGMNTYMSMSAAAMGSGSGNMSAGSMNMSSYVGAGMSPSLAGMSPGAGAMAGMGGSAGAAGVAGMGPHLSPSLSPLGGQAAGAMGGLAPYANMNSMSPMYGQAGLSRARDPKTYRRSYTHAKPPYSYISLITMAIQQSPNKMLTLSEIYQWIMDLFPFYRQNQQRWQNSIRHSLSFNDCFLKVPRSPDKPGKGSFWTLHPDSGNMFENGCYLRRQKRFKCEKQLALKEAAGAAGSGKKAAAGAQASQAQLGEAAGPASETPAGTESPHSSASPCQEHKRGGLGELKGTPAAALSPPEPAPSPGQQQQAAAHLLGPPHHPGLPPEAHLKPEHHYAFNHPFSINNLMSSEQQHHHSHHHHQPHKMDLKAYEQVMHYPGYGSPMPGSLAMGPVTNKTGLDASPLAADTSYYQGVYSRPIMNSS
Chain of Transcription factor E2F1 (Homo sapiens) (Q01094 whole entry, looked up): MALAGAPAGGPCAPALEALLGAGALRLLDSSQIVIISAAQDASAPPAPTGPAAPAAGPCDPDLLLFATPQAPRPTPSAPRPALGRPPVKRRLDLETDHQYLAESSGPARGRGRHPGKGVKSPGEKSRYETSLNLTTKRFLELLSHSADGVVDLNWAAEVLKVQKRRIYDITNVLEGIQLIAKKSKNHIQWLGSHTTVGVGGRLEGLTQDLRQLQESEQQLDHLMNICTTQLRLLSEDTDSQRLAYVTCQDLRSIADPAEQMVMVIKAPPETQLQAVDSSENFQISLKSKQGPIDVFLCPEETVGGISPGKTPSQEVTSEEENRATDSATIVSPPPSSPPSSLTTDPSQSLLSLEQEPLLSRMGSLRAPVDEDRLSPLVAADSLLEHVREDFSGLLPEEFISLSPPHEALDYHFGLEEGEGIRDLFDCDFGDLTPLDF
Chain of Hypoxia-inducible factor 1-alpha (Homo sapiens) (Q16665 whole entry, looked up): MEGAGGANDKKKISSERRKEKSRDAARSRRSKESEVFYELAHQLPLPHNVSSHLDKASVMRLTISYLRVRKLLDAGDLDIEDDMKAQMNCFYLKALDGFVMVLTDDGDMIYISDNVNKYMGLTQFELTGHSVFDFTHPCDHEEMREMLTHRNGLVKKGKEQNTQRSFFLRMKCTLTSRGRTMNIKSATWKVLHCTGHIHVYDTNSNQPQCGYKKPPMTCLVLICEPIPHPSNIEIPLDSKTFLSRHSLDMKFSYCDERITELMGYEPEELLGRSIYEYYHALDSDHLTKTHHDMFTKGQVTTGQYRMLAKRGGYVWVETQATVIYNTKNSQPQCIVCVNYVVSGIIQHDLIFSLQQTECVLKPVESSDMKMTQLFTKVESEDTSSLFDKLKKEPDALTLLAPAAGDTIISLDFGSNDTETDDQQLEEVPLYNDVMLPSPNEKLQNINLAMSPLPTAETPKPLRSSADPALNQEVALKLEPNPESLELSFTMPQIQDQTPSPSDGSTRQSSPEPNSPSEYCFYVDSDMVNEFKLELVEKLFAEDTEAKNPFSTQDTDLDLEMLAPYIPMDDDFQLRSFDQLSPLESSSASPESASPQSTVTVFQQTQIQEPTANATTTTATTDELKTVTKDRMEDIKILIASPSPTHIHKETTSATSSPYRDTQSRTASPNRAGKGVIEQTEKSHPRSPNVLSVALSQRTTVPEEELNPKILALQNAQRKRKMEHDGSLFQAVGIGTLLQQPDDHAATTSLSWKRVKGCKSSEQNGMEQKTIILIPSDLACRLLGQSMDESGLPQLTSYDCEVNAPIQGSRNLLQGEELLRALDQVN
Chain of Hepatocyte nuclear factor 6 (Homo sapiens) (Q9UBC0 whole entry, looked up): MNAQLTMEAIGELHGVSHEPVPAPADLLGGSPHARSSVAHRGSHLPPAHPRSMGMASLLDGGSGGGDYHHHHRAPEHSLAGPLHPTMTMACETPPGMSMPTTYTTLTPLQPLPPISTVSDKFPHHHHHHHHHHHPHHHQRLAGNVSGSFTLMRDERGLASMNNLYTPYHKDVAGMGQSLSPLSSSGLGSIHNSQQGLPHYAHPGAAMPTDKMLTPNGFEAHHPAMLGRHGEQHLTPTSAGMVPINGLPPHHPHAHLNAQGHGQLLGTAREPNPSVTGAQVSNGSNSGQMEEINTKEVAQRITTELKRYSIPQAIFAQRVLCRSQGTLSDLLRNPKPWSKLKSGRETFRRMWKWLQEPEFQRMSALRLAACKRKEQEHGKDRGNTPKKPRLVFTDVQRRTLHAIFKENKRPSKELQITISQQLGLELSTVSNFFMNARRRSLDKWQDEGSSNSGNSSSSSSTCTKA
Chain of Bile acid receptor (Homo sapiens) (Q96RI1 whole entry, looked up, the tested form may be a part): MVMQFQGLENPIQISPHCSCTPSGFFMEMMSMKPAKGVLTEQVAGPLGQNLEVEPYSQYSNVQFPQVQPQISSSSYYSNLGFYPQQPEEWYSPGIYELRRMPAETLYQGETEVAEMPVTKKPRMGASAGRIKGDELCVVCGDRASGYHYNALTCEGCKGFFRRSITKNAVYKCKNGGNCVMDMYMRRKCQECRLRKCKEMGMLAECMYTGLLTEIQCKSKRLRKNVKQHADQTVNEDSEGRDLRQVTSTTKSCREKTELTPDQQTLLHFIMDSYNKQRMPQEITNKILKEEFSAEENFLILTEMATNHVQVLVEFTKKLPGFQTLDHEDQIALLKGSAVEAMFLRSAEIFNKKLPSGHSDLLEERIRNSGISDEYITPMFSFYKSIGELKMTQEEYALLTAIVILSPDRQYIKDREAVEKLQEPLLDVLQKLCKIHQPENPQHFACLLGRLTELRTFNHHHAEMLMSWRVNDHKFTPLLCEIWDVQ
Chain of Heat shock factor protein 1 (Homo sapiens) (Q00613 whole entry, looked up, the tested form may be a part): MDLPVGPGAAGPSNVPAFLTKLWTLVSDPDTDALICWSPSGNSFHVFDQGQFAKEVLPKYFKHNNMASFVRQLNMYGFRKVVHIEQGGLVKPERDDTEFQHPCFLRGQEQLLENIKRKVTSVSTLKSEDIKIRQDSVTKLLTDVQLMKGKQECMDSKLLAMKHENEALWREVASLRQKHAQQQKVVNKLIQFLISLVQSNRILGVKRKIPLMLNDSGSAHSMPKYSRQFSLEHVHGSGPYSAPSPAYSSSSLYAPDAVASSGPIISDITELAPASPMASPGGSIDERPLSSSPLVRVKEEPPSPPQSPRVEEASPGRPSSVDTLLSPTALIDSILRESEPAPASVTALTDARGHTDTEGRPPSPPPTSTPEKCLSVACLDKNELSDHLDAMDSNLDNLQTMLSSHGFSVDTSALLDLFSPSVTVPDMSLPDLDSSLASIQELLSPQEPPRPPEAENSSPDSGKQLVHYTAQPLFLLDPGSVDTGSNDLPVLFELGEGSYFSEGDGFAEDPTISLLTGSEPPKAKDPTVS

Regarding `Cc1ccc([N+](=O)[O-])cc1N`, the outcome in test [1], in [2], in test [3], in test [4], in test [5] and in [6] was inactive. The result in [7], in test [8], in test [9], in test [10], in [11] and in test [12] was inactive. Moreover, the outcome in test [13], in test [14], in test [15], in test [16] and in [17] was inactive.

For the compound `CCC(=O)C1CC(C(C)C)CC=C1C` (stereo not given), the compound was classed as inactive in test [1], in [2], in [3], in [4], in test [5] and in [6]. For the same compound, the outcome in test [7], in test [8], in [9], in [10], in test [18] and in [19] was inactive. Besides, the compound was classed as inactive in test [13], in [14], in [15], in test [16] and in test [17].

Regarding `CCCCC(=O)O`, the compound was classed as inactive in test [1], in test [2], in test [3], in [4], in test [5] and in test [6]. The result in test [7], in [8], in [9], in [10], in test [11] and in [19] was inactive. In addition, the result in test [12], in test [13], in test [14], in [15], in [16] and in [17] was inactive.

As for `O=C1CCCN1C1CCCCC1`, the compound was called inactive in test [1], in [2], in test [4], in [5], in test [6] and in test [7]. Besides, the call in test [8], in [9], in test [10], in test [11], in test [18] and in test [19] was inactive. The outcome in [12], in [13], in [14], in test [15], in [16] and in [17] was inactive.

As for `CCCCNS(=O)(=O)c1ccccc1`, the compound was classed as inactive in test [1], in test [20], in [2], in test [5], in test [6] and in test [7]. In addition, the compound was called inactive in [9], in test [10], in [11], in [19], in test [12] and in test [13]. Besides, the outcome in test [14], in [15], in test [16] and in test [17] was inactive.

As for `c1ccc(Nc2cccc3ccccc23)cc1`, the AC50 is 33.4 µM (active) in [1]; 2.06 µM (active) in [5]; 33.4 µM (active) in test [6]; 53.2 µM (active) in test [8]; 54 µM (active) in test [10]; 24.8 µM (active) in test [19]. Moreover, the AC50 is 51.8 µM (active) in [15], 53.8 µM (active) in test [16] and 49.7 µM (active) in test [17]. Besides, the call in test [2], in test [7], in [9], in test [18], in test [12] and in [13] was inactive. Besides, the compound was classed as inactive in [14].

As for `C=Cc1cccc(C)c1`, the outcome in test [1], in test [2], in [3], in test [4], in test [5] and in test [6] was inactive. Moreover, the compound was classed as inactive in test [7], in [8], in test [9], in [10], in [18] and in test [19]. For the same compound, the result in [12], in [13], in test [14], in test [15], in test [16] and in [17] was inactive.
